High-throughput results deposited in PubChem BioAssay by The Scripps Research Institute Molecular Screening Center.
hgDAF-12 ag = activates the H. glycines DAF-12 receptor ligand-binding domain. HEK293 GAL4-hgDAF12 UAS-luciferase reporter, agonist luminescence; normalized to butyrate control. activation, % at 6.8 µM. hit rate 1.8% among 370,000. AID 687014;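 active = activation above a cutoff set at the mean of all screened compounds plus 3 SD, cut at about 10% in these data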;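 also: 0% = DMSO wells and 100% = sodium butyrate wells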
hcDAF12 agonist = activates DAF-12 receptor from parasite H. contortus; activation, % at 6.8 µM; HEK293 hcDAF-12 lit1-tk-luc reporter, luminescence; 0% DMSO, 100% Δ7-dafachronic acid; hit rate 1.4% among 370,000; AID 652067;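 active = activation above the mean of all tested compounds plus 3 SD, cut at about 5.5% in these data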;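 also: 100% = response to 3 µM Δ7-dafachronic acid high control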
DAX1 inh-1 = DAX1 (NR0B1) inhibition, primary screen; inhibition, % at 6.8 µM; hit rate 1.1% among 370,000; HEK293T StAR-luciferase reporter, SF-1/DAX-1 repression relief; AID 652010;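 active = inhibition above the mean over all tested compounds plus 3 SD, cut at about 3.6% in these data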;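 also: 0% = DAX-1 cells with DMSO and 100% = cells lacking DAX-1 with DMSO; higher inhibition means more luminescence from relief of DAX-1 repression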
ssDAF12 agonist = activates DAF-12 receptor from parasite S. stercoralis | activation, % at 6.8 µM | AID 652126 | HEK293 ssDAF-12/GRIP1 lit1-tk-luc reporter, luminescence; % of 3 µM dafachronic acid response | hit rate 1% among 370,000;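 active = activation above the mean over all tested compounds plus 3 SD, cut at about 0.9% in these data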;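 also: 0% = DMSO-only wells and 100% = 3 µM delta7-dafachronic acid wells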
SMARCA2 act = SMARCA2 function activation, primary screen. MG213 cells, MMTV-luciferase reporter, dexamethasone, overnight. hit rate 1% among 370,000. activation, % at 9.1 µM; in the data active = activation above about 7.8%;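 also: 0% = vehicle wells and 100% = reference activator wells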
DAX1 inh-2 = NR0B1 (DAX1) inhibition; HEK293 Gal4-DAX1 luciferase reporter, luminescence; P51843; inhibition, % at 6.75 µM; hit rate 0.99% among 340,000;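 active = inhibition above the mean over all tested compounds plus 3 SD, cut at about 4.2% in these data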;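 also: 0% = DAX1-transfected cells with DMSO and 100% = empty-vector control cells with DMSO; inhibition shows as a rise in luminescence from relieved DAX1 repression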
Target sequence (P51843 207-470 limits assumed): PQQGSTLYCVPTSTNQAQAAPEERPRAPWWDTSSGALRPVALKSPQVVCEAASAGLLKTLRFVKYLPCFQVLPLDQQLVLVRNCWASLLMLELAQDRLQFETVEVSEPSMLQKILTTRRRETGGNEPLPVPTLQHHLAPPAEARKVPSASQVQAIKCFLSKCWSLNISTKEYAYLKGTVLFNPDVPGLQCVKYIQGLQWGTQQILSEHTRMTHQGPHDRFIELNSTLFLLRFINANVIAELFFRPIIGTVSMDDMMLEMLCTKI
Numbers without * were called inactive; · = no result given. Only some compounds are listed: those with a hit (about 4.8% of all), similar ones and a draw of the others.

SMILES	hgDAF-12 ag	hcDAF12 agonist	DAX1 inh-1	ssDAF12 agonist	SMARCA2 act	DAX1 inh-2
C[C@H](NC(=O)c1ccco1)C(=O)Nc1nnc(SCc2ccccc2)s1	1	1	3.7*	-1	-2	0
CCCCOC(=O)C(C#N)c1nc2ccccc2nc1N1CCOCC1 (centres undefined)	0	0	0	-1	1	0
CC(C)(C)c1ccc(OCc2nc(-c3ccccn3)no2)c(Br)c1	11*	3	3	0	3	2
C(=C\c1ccccc1)/CNCC1CCCO1 (centres undefined)	7	3	0	1.6*	-2	0
CN(CCOc1ccccc1)CC(=O)Nc1cccc(Br)c1	0	-1	0	-2	-2	0
COc1cc(NC(=O)COC(=O)c2ccc3ccccc3n2)cc(OC)c1	0	4	3	1	-2	-2
CC1CN(C(=O)Nc2ccc(F)cc2)C2(CCCCCC2)O1 (centres undefined)	0	-1	0	-1	0	3
CN(C)S(=O)(=O)c1cccc(-c2cn3ccccc3n2)c1	3	0	-1	-2	2	1
O=C(CCc1nc2ccccc2c(=O)[nH]1)NCc1ccccn1	3	-1	0	-1	-4	1
O=C(OCc1nc2ccccc2s1)c1ccc(Br)o1	4	5	0	0	3	4.6*
Cc1nc(-c2ccc3c(c2)OCO3)cs1	3	5	0	0	0	0
COc1ccc(C2c3ccc(O)cc3Oc3ncn(CCN4CCOCC4)c(=N)c32)cc1OC (centres undefined)	0	-2	1	-2	-2	3
Cc1ccc(CN2CC(C(=O)Nc3ccccc3N3CCCC3)CC2=O)cc1 (centres undefined)	-2	2	-1	-1	2	0
COc1ccccc1N1CCN(S(=O)(=O)c2cc(C(F)(F)F)cc(C(F)(F)F)c2)CC1	3	-2	0	-1	-1	7.7*
CC(=O)N/N=C(\C)c1cccc(NC(=O)c2cccs2)c1	2	-2	-1	-3	1	0
CC(C)CCn1c(CN2CCN(c3cccc(Cl)c3)CC2)nc2c1c(=O)n(C)c(=O)n2C	13*	3	2	0	4	0
CCCOc1cccc(C(=O)Nc2ccc(Br)cc2F)c1	11*	4	2	-1	13*	3
O=C(Nc1ccc(NC(=O)C23CC4CC(CC(C4)C2)C3)cn1)c1ccco1	11*	3	1	1	3	3
O=C(/C=C/c1ccco1)Nc1cccc(NC(=O)/C=C/c2ccco2)n1	11*	6.4*	3	-1	2	2
O=C(NC1CCN(Cc2ccccc2)CC1)C1CCCN(c2nnc(-n3cccc3)s2)C1 (centres undefined)	11*	3	2	0	2	0
CC(=O)N(C)C[C@H]1Oc2cc(Br)ccc2S(=O)(=O)N([C@H](C)CO)C[C@@H]1C	-4	1	-2	-1	-4	3
COC(=O)c1cc2c(c3c4ccccc4n(S(C)(=O)=O)c13)C(=O)N(Cc1ccccc1)C2	3	2	-1	2.8*	2	·
O=C(OCc1cn([C@@H]2C[C@H](c3ccc(Cl)cc3)N(C(=O)c3cccs3)C[C@H]2O)nn1)c1ccccc1	0	-2	-1	-1	-2	-1
Cc1cc[n+](CC(=O)Nc2cccc(C)c2)cc1	-3	0	-1	-1	-1	1
CCCCCCn1c(Br)nc2c1c(=O)n(C)c(=O)n2C	-1	1	0	1.0*	-4	0
SMILES	hgDAF-12 ag	hcDAF12 agonist	DAX1 inh-1	ssDAF12 agonist	SMARCA2 act	DAX1 inh-2
C(=N\Nc1nc(-c2ccccc2)cs1)/c1cccs1	3	5.8*	1	0	6	2
COc1cccc(/C=N/c2oc(-c3ccccc3)cc2C#N)c1O	1	-1	0	-1	-2	1
COc1ccc(OCC(=O)N2CCN(C(=O)Cc3ccccc3)CC2)cc1	0	-1	0	-1	3	0
COc1ccc(N2C(=O)CC(SCC(=O)O)C2=O)cc1 (centres undefined)	1	0	0	-1	1	-1
CC(=O)N1CCCN(C(=O)CCn2nnc3ccccc32)CC1	0	-1	0	-1	-2	·
O=C(O)c1ccc2c3c(cccc13)C(=O)N(c1cccc3ccccc13)C2=O	1	3	0	-1	1	4.5*
CCc1ccc(N(C(=O)c2ccco2)C(C(=O)NC2CCCC2)c2cccnc2)cc1 (centres undefined)	2	0	0	0	-3	-2
COc1ccc(C2c3[nH]c4ccccc4c3CCN2C(=O)Cc2nonc2C)c(F)c1 (centres undefined)	9	5.7*	1	0	6	0
Cc1ccc(/C=N/Nc2ccccn2)s1	11*	1	0	0	5	1
COC/C=C/C1=CC2=CC(=O)C(C)(OC(=O)c3cnc4ccccc4n3)C(=O)C2=CN1CCCCO (centres undefined)	-1	0	0	-1	-1	4.2*
CCCCNC(=O)C1CCN(Cc2ccc(OCc3ccccc3)cc2)CC1	11*	0	0	0	5	0
Nc1nnc(-c2cccc(F)c2)s1	0	-1	0	-2	0	3
COc1ccc(OC)c(NC(=O)c2ccc(N3C(=O)C4CC=C(C)CC4C3=O)cc2)c1 (centres undefined)	2	-2	0	-1	-1	-1
CC(=O)c1cccc(NC(=O)CN2CCc3cc4c(cc3C2C)OCCCO4)c1 (centres undefined)	-5	-4	-3	-2	-3	0
O=Cc1ccc(-n2cc(C=O)c3ccccc32)cc1	-2	0	0	0	-1	-1
Nc1ccccc1Nc1cc(-c2ccccc2)[nH]n1	10	6.0*	2	-1	0	1
COCCCNC(=O)c1ccc(OC)c(OC2CCN(C(C)C)CC2)c1	0	-2	0	-1	4	5.2*
CNC(=O)CCC(=O)Nc1ccc(C)cc1	1	0	-1	-2	1	4.7*
Clc1ccc(/C=C\c2nccc3c2[nH]c2ccccc23)cc1	9	5.7*	1	0	0	1
Brc1ccccc1C1Cc2nnccc2CN1 (centres undefined)	-4	-2	0	-1	0	·
